In PubChem BioAssay AID720697 (Broad Institute, 2013):
Measured potencies and affinities stand elsewhere. Results filed as inconclusive are left out. The source made the active and inactive calls.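 The calls were made as follows: active = signal loss with fitted half-maximal concentration at or below twice the top valid tested dose in every test run; inconclusive = runs disagree, flat 30 to 70% signal loss, or poor fit; inactive = all runs flat, opposite direction, or potency beyond limit.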

Assay: HEK293T cytotoxicity, dose response, cytotoxicity control for miR-122 modulator project, cell-based, inhibitor set, cherry-pick, set 2 (AID 720697)
Conditions: HEK293T viability, CellTiter-Glo luminescence, 48 h; series mostly up to 26 µM

**Q.** For `CN1C(=O)c2cc(NC(=O)c3cccc(F)c3)ccc2OC[C@@H]2O[C@@H](CC(=O)Nc3ccccc3)CC[C@@H]21`, which outcome is on record?
**A.** inactive

**Q.** With `COc1ccc(S(=O)(=O)N(C)C[C@@H]2Oc3cc(-c4cccc(F)c4)ccc3S(=O)(=O)N([C@@H](C)CO)C[C@H]2C)cc1` as the compound, how does the outcome read?
**A.** inactive

**Q.** With `O=C(CN1CCN(c2nc(-c3ccccc3)cs2)CC1)Nc1ccc2c(c1)OCO2` as the compound, how does the outcome read?
**A.** inactive

**Q.** Which outcome does the source give for `CCCNC(=O)N1C[C@@H]2[C@H](c3ccccc31)[C@@H](CO)N2C(=O)C1CCOCC1` here?
**A.** inactive
